Measurements published in PubChem BioAssay (NCI).
The panel holds about 83,000 compounds, 20% with a hit somewhere; the sample as a whole holds those more often.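 Values shown are percent growth following 48 h exposure of cells in 96-well plates to a single concentration of compound; below 10 was considered active.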 Unmarked numbers belong to inactive results. Activity calls are given as the source filed them.

System: HL-60(TB) leukemia
Experiment: NCI-60 one-dose screen, 48 h (100 = growth as untreated, 0 = no growth, -100 = all killed)
Conditions: 10 µM unless noted

Row | SMILES | growth
1 | C[C@@H](C[C@H](CCO)c1ccccc1)c1ccc2ccccc2c1 | -38.5% (active)
2 | COc1cc(C(=O)c2c(-c3ccccc3)oc3ccccc23)cc(OC)c1O | 5.07% (active)
3 | COc1cc(Cl)cc(-c2nn(-c3cccc(NC(=O)Nc4cccc(C(F)(F)F)c4)c3)cc2-c2ccncc2)c1 | -7.89% (active)
4 | CC[C@]12C=CCN3CC[C@@]4(c5ccc(OC)cc5N(C)[C@H]4[C@@](O)(C(=O)OC)[C@@H]1OC(=O)CCC(=O)N[C@@H](Cc1c[nH]c4ccccc14)C(=O)OC)[C@@H]32 | -5.33% (active)
5 | COc1ccc2ccccc2c1/C=N/N1CCCCC1 | 94.3%
6 | Cn1cc(-c2noc(-c3cn(C)c4ncc(Br)cc34)n2)c2cc(Cl)ccc21 | 102%
7 | CCOc1ccc(-c2nc3ccc(-c4nc5ccc(N6CCN(C)CC6)cc5[nH]4)cc3[nH]2)cc1 | -57.9% (active)
8 | COC(=O)/C=C1/SC(=NCc2ccccc2)N(CCc2c[nH]c3ccccc23)C1=O | 79.8%
9 | CC(C)C[C@H](C(=O)O)N(C)C(=O)[C@@H]1CCCN1C(=O)[C@H](C)OC(=O)[C@H](CCC(N)=O)NC(=O)[C@@H]1CCC(=O)N1 | 85.8%
10 | O=C(CSSCC(=O)c1ccc(Cl)cc1)c1ccc(Cl)cc1 | 44.7%
11 | COc1ccc(/C=C/c2cc(N3CCOCC3)c3cc(F)c(F)cc3n2)cc1OC | -8.49% (active)
12 | COc1ccc(C(O)c2cc3c(N)c(C(=O)Nc4cccc5ccccc45)sc3nc2C)cc1 (centres undefined) | -1.39% (active)
13 | CCOc1ccc2c(c1)CN(Cc1ccc(Cl)cc1)CO2 | 94.9%
14 | CC1(C)CC(=O)C2=C(C1)N(c1ccc(OC(F)(F)F)cc1)C(N)=C(C#N)C2c1ccc(Cl)cc1 (centres undefined) | 102%
15 | O=[N+]([O-])c1cccc(-c2nc3sccn3c2-c2ccnc(NCCCNS(=O)(=O)c3cccc(F)c3)n2)c1 | -21.5% (active)
16 | O=C(N/N=C/c1ccc(Cl)cc1Cl)c1ccc2nc(-c3ccc(Cl)cc3)[nH]c2c1 | 5.77% (active)
17 | COc1ccc(/C=C/C(=O)c2ccc(B(O)O)cc2)cc1O | 37.7%
18 | CC(C)(C)OC(=O)NCc1cccc(N=C=S)c1 | -24% (active)
19 | COc1cccc(/C=N/N=C(N)N)c1 | 122%
20 | COc1ccc(-c2nc(SCC(=O)c3ccc(Br)cc3)[nH]c(=O)c2C#N)cc1 | 91.5%
21 | CN1CCN(c2ccc(-c3ccc4ncc(C#N)c(Nc5ccc(F)c(Cl)c5)c4c3)cn2)CC1 | 38.1%

Row | SMILES | growth
22 | Nc1c(C(=O)c2ccc(Cl)cc2)sc(Nc2ccccc2)c1-c1nc2ccccc2s1 | 69.6%
23 | CCCCCCCCCCCCCCCCCC1=NC(C)(C)CN1CC(C)O (centres undefined) | 61%
24 | CC(C)CC(=O)Nc1n[nH]c2c1CN(C(=O)C1CCN(C)CC1)C2(C)C | -26.2% (active)
25 | O=[N+]([O-])c1ccc(Oc2ccccc2Cl)c([N+](=O)[O-])c1 | -1.82% (active)
26 | Cc1nc2sc(C(=O)Nc3ccccc3)c(N)c2cc1C(C)O (centres undefined) | -2.23% (active)
27 | Nc1nc(SCC2(CCl)COC2)c2[nH]cnc2n1 | 105%
28 | COc1ccc(CCN2C(=O)CCSC2=S)cc1OC | 98.1%
29 | C=COCCCCCCCCCCCCCCCCCC | 73.8%
30 | Nc1cc(-c2ccncc2)c[nH]c1=O | 87.6%
31 | CC1SC(N)=NC1=O (centres undefined) | 104%
32 | COc1ccc(C(O)c2cc3c(N)c(C(=O)Nc4cccc(Cl)c4C)sc3nc2C)cc1 (centres undefined) | -51% (active)
33 | Oc1ccccc1/C=N/N=C/c1c(O)ccc2ccccc12 | 51%
34 | C=CCCC(=O)N1C=CC(=O)[C@H](O)[C@@H]1/C=C/c1ccccc1 | 32.2% [100 µM]
35 | CCOC(=O)CCC[P+](c1ccccc1)(c1ccccc1)c1ccccc1 | 37.7%
36 | COc1cc(Nc2c3ccc(Cl)cc3nc3ccc(OC)cc23)c2ncccc2c1 | 49.5%
37 | Cc1cc2cn3c4ccc(O)cc4nc(N)c3c2cc1C | -32.5% (active)
38 | NC(=O)c1cccc(-c2cc(C(N)=O)ccc2Cl)c1 | -22.7% (active)
39 | O=C(/C=C/c1ccccn1)c1ccc(OCc2nnc(-c3ccc(Cl)cc3)o2)cc1 | 43%
40 | CN(C)CCN1C(=O)c2cccc3c(-c4ccc(-c5nc6c7ccccc7c7ccccc7c6[nH]5)cc4)ccc(c23)C1=O | 90.7%
41 | CCCS(=O)(=O)Nc1cccc(Nc2ncnc3cc(NC(=O)CCl)ccc23)c1Cl | -35.5% (active)
42 | Cc1cn(-c2nc3c(c(NCc4ccccc4)n2)COCC3)c2cccc(C(N)=O)c12 | 71.1% [0.5 µM]

Row | SMILES | growth
43 | O=[N+]([O-])c1ccc(Oc2cccc3c(Oc4ccc([N+](=O)[O-])cc4[N+](=O)[O-])cccc23)c([N+](=O)[O-])c1 | 99.9%
44 | C=CCNC(=O)/C(=C/c1cccc([N+](=O)[O-])c1)NC(=O)c1ccccc1 | 137%
45 | CC1CCC(C(C)C)C(NNC(N)=O)C1 (centres undefined) | 108%
46 | Cc1ccccc1-c1cc(-c2ccc(Br)s2)[nH]c(=O)c1C#N | 82%
47 | N#Cc1ccc2nc[nH]c2c1 | 101%
48 | COc1ccc(C2CC(c3cccc(Nc4ccnc5cc(Cl)ccc45)c3)=NN2C=O)cc1 (centres undefined) | -38.2% (active)
49 | COc1cc(-c2nn(-c3cccc(NC(=O)CCN4CCN(Cc5ccccc5)CC4)c3)cc2-c2ccncc2)ccc1Cl | -5.82% (active)
50 | Cc1cc(N(CCNc2ccnc3cc(Cl)ccc23)Cc2ccc3c(c2)OCO3)nc(N2CCN(C)CC2)n1 | -57.8% (active)
51 | COc1cccc(Cn2cc3c(c2)-c2oncc2CC3)c1 | 1.64% (active)
52 | O=c1cc(-c2ccccc2)oc2c1ccc1ccccc12 | 106%
53 | NC[C@H](O)c1ccc(O)c(O)c1 | 98.8%
54 | O=C1N/C(=C\c2ccccc2)c2ncccc21 | 117%
55 | CCn1cc(C(=O)N/N=C/c2ccccc2)c(=O)c2cc(F)c(N3CCNC(C)C3)c(F)c21 (centres undefined) | 18.1%
56 | COc1ccc(Cl)cc1Nc1nc(C(F)(F)F)ccc1C(=O)N/N=C/c1ccc(N(C)C)cc1 | 85.4%
57 | COc1cc2c(cc1O)CC[C@@H]1[C@@H]2CC[C@]2(C)[C@@H](NCCN(C)C)CC[C@@H]12 | -67.7% (active)
58 | COc1cc2nc(Sc3sc(N)nc3C)n(-c3ccc(Oc4ccccc4)cc3)c(=O)c2cc1OC | 78.9%
59 | Cn1c(O)c(C(/C=C/c2ccccc2)=Nc2ccccc2N)c(=O)n(C)c1=O | -39.4% (active)
60 | CCN1CCN(c2nc(C)cc(N(CCNc3ccnc4cc(Cl)ccc34)Cc3ccc4c(c3)OCO4)n2)CC1 | -57.7% (active)
61 | Cc1nc2ccccc2c(/C=C/c2ccc(Br)cc2)c1C(=O)/C=C/c1ccccc1 | 2.74% (active)
62 | COc1ccc(NC(=O)CSc2nnc(-c3cc(-c4ccccc4)nc4ccccc34)n2-c2ccccc2)cc1 | 105%
63 | CCNC(=O)C1CCCN1C(=O)C(CCCN=C(N)N)NC(=O)C(CC(C)C)NC(=O)C(CC(C)C)NC(=O)C(Cc1ccc(O)cc1)NC(=O)C(CO)NC(=O)C(Cc1c[nH]c2ccccc12)NC(=O)C(Cc1cnc[nH]1)NC(=O)C1CCC(=O)N1 (centres undefined) | 113%

Row | SMILES | growth
64 | O=Nc1ccc2ccccc2c1O | 74.3%
65 | CC(C)c1nc(N(C)S(C)(=O)=O)nc(-c2ccc(F)cc2)c1/C=C/[C@@H](O)C[C@@H](O)CC(=O)O | 114%
66 | COc1ccc(C(=O)/C=C/c2c(Cl)c3c(c(OC)c2Cl)OCC(=O)N3)cc1 | 13.8%
67 | O=C(CSc1ncc(-c2ccccc2)n1-c1ccccc1)Nc1ccc(-c2nc3ccccc3s2)cc1 | 100%
68 | Cc1c(C(=O)O)c(=O)n(-c2ccccc2)n1C | 109%
69 | CCOC(=O)c1c(C)n(-c2ccc(Cl)cc2)c2ccc(OC(=O)/C=C/c3ccccc3)cc12 | 57.1%
70 | O=C(S)CNC(=O)c1ccccc1 | 91%
71 | Cc1ccc(CNc2c3ccccc3nc3ccccc23)cc1 | 25.5%
72 | O=[N+]([O-])c1ccc(OCCO)cc1 | 125%
73 | CC1(C)Nc2cccc3c(N=Nc4ccc(N=Nc5ccccc5)c5ccccc45)ccc(c23)N1 | 86.1%
74 | Cc1cc(SC#N)ncn1 | 102%
75 | C[n+]1c2ccccc2nc2ccc(NCCO)cc21 | 70.6%
76 | Cc1nc2sc(C(=O)Nc3ccc(Cl)cc3)c(N)c2cc1C(O)c1ccccc1 (centres undefined) | 2.56% (active)
77 | COc1ccc(C(=O)c2cc(OC)c(OC)c(OC)c2)cc1/C=C/C(=O)c1ccc2c(c1)OCO2 | 27.5%
78 | O=C1c2cccc(NCCN=Cc3cc([N+](=O)[O-])ccc3O)c2C(=O)c2c(NCCN=Cc3cc([N+](=O)[O-])ccc3O)cccc21 | 70.8%
79 | Nc1c(C(=O)Nc2cccc(C(F)(F)F)c2)sc2nc3c(cc12)C(O)CCC3 (centres undefined) | -0.216% (active)
80 | O=c1oc2c(C(F)(F)F)cccc2cc1-c1csc(Nc2ccc(OCCF)cc2)n1 | -1.08% (active)
81 | CC1=C(/C=C/C(C)=C/C=C(C(=O)O)\C(C)=C\C(=O)O)C(C)(C)CCC1 | 85.3%
82 | NC(=O)c1cccc([C@@H]2O[C@H](CO)[C@@H](O)[C@H]2O)c1 | 39.5%
83 | CC[C@H](CC[C@@H](C)[C@H]1CC[C@H]2[C@@H]3CC=C4C[C@@H](OCCc5nn[nH]n5)CC[C@]4(C)[C@H]3CC[C@]12C)C(C)C | 103%
84 | O=C(O)CCCN1C(=O)NC2(C1=O)c1ccccc1-c1ccccc12 | 101%
